ADAM17 inh: inhibits human ADAM17; AID 720648; inhibition, % at 6.95 µM; actives 0.83% (n = 370,000); recombinant ADAM17, EDANS/DABCYL FRET peptide cleavage;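 active = inhibition above the mean of compounds lying between control limits plus 3 SD, set per campaign, cut at about 8.5% in these data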
Target sequence (P78536 215-824 limits assumed): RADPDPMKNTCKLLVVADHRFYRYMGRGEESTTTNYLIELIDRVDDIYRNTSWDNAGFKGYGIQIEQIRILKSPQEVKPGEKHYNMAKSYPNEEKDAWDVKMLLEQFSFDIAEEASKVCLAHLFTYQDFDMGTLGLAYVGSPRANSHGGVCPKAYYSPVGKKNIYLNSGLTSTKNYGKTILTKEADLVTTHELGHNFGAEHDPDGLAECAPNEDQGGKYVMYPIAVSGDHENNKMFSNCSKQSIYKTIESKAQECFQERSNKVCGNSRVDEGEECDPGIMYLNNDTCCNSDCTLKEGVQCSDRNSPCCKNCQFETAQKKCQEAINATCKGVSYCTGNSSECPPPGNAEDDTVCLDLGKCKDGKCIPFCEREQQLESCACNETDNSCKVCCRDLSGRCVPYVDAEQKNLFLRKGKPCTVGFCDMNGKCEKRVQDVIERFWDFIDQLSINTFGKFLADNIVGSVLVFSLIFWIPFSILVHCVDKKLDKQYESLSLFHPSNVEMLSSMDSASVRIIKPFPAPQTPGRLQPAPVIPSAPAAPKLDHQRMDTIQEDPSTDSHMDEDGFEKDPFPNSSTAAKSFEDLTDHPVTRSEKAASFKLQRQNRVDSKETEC
Ecoli rRNA inh: inhibits bacterial ribosomal RNA function over humanized ribosomes | E. coli WT GFP vs humanized-ribosome RFP mutants, fluorescence, 24 h; hits give low values; DMSO median 0, no signal -100 | GFP signal change (wild-type ribosome), % (concentration not given with the values) | actives 1.6% (n = 350,000) | AID 720706;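 active = significant combined selectivity score with lowered wild-type GFP, culture density cut under 30%, mutant RFP and density less affected; inactive = any of these conditions unmet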
ADAM10 inh: inhibitors of human ADAM10 | O14672 | recombinant ADAM10, EDANS/DABCYL FRET peptide cleavage, 3 h | inhibition, % at 7 µM | actives 0.62% (n = 370,000) | AID 720582;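 active = inhibition above a per-campaign cutoff equal to the mean of compounds falling between control-based bounds plus 3 SD, cut at about 20% in these data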
FGF22 binding-1: shifts melting point of recombinant human FGF22; Q9HCT0; recombinant FGF22 thermal shift, SYPRO orange fluorescence; percent of sucrose octasulfate shift, DMSO zero; activity (Tm shift, normalised), % at 9.99 µM; actives 1.5% (n = 340,000);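 active = mean Tm shift, scaled 0 neutral to 100 positive control, at about 1.3% or above, every replicate too, limit read from the data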
KLK7 zymogen act: proKLK7 (human) activation, primary screen. P49862. purified proKLK7, EDANS-DABCYL substrate fluorescence; 100% is mature enzyme control, 0% vehicle. activation, % at 7 µM. actives 0.9% (n = 370,000);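 active = activation above the mean of all tested compounds plus 3 SD, computed per campaign excluding outliers beyond control limits, cut at about 13% in these data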
FGF22 binding-2: binders of human FGF22 by thermal shift. actives 2% (n = 1,000). thermal shift activity, °C (ΔTm) at 38 µM. recombinant FGF22 thermal shift, SYPRO orange fluorescence. shares compounds with FGF22 binding-1;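 active = fitted rise in melting shift crosses a set limit at or below the top valid dose tested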
SYPRO no-protein: compound-only SYPRO artifact for FGF22 binders; shares compounds with FGF22 binding-1; compound-only SYPRO orange thermal shift counter-screen, no protein; AC50, µM (titrated, usually from 38 µM); actives 2% (n = 1,000); AID 743019;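 active = rising signal whose fitted curve reaches the 0.54 level within the top valid dose, showing a melting point, actives reach about 13 µM in these data; inactive = the rest, including activity in the opposite direction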; also: value is where the raw curve crosses a fixed level and not half-maximal
Large screens that a line does not name were inactive (follow-up assays come after a bar, where shown); ! = not confirmed by another sample. Sampled rows, rich in hits. Any-hit rate of the full collection: about 3.8%.

C[C@H]1CN([C@@H](C)CO)C(=O)CCCn2cc(nn2)CO[C@H]1CN(C)Cc1cccnc1	none (no result: ADAM17 inh, ADAM10 inh, KLK7 zymogen act)
C[C@H](CO)N1C[C@H](C)[C@@H](CN(C)S(=O)(=O)c2ccccc2)Oc2ccc(NS(=O)(=O)c3cn(C)cn3)cc2C1=O	FGF22 binding-1 2.3! | FGF22 binding-2 inactive | SYPRO no-protein inactive
O=C(CCc1c[nH]c2ccccc12)Nc1ccc(Nc2cccnc2)cc1	Ecoli rRNA inh -30.3, FGF22 binding-1 2.0 | FGF22 binding-2 inactive | SYPRO no-protein inactive
Cc1ccc(S(=O)(=O)N(C)/N=C/c2ccc(N(C)C)cc2)cc1	FGF22 binding-1 20.4 | FGF22 binding-2 inactive | SYPRO no-protein inactive
O=C(C[C@@H]1C=C[C@H](NC(=O)c2cccc(F)c2)[C@H](CO)O1)NCc1ccccc1	FGF22 binding-1 20.2 (no result: ADAM17 inh, ADAM10 inh, KLK7 zymogen act) | FGF22 binding-2 inactive | SYPRO no-protein inactive
COc1ccc2c3c([nH]c2c1)[C@@H](CO)N(Cc1nccs1)CC31CCN(C(=O)C2CC2)CC1	none (no result: ADAM17 inh, ADAM10 inh, KLK7 zymogen act)
O=C(NN1CCOCC1)c1cc(-c2ccccc2)nc2ccccc12	none (no result: Ecoli rRNA inh, FGF22 binding-1)
O=C(C[C@@H]1C=C[C@H](NC(=O)Nc2cc(F)ccc2F)[C@H](CO)O1)Nc1ccc(-c2ccccc2)cc1	FGF22 binding-1 1.8 (no result: ADAM17 inh, ADAM10 inh, KLK7 zymogen act) | FGF22 binding-2 inactive | SYPRO no-protein inactive
COc1ccc(-c2ccc3c(c2)O[C@@H](CN(C)Cc2cccnc2)[C@@H](C)CN([C@H](C)CO)S3(=O)=O)cc1	none (no result: ADAM17 inh, ADAM10 inh, KLK7 zymogen act)
COC(=O)c1cc(OC)c(OC)cc1NC(=O)c1ccccc1C	FGF22 binding-1 8.5 | FGF22 binding-2 inactive | SYPRO no-protein inactive
O=C(C[C@@H]1CC[C@H]2[C@@H](COC[C@@H](O)CN2C(=O)Nc2ccc(Cl)cc2)O1)N1CCCCC1	none (no result: ADAM17 inh, ADAM10 inh, KLK7 zymogen act)
C[C@@H]1CCCCO[C@@H](CN(C)C(=O)c2ccccc2)[C@@H](C)CN([C@@H](C)CO)C(=O)c2cc(NC(=O)Nc3ccc4c(c3)OCO4)ccc2O1	none (no result: ADAM17 inh, ADAM10 inh, FGF22 binding-1, KLK7 zymogen act)
CC(C)N1CCN(Cc2cccs2)CC1CCO (centres undefined)	none
COc1ccc(/C=N/NC(=O)CN(C)S(=O)(=O)c2ccc(NC(C)=O)cc2)cc1	none
C/C=C/c1ccc([C@H]2[C@@H](CO)N3C(=O)CN(C(=O)Nc4ccc(F)cc4)C[C@@H]23)cc1	none (no result: ADAM17 inh, ADAM10 inh, KLK7 zymogen act)
COc1ccc2c3c(n(C)c2c1)[C@H](CO)N(CC1CCOCC1)CC31CN(C(=O)c2cccc(F)c2)C1	none (no result: ADAM17 inh, ADAM10 inh, FGF22 binding-1, KLK7 zymogen act)
COc1ccc2c3c([nH]c2c1)[C@@H](CO)N(Cc1nccs1)CC31CCN(C(=O)C2CCOCC2)CC1	none (no result: ADAM17 inh, ADAM10 inh, KLK7 zymogen act)
O=S(=O)(/N=C(/Nc1nccs1)c1ccc(F)cc1)c1ccccc1	FGF22 binding-1 37.9 | FGF22 binding-2 inactive | SYPRO no-protein inactive
CN1C(=O)c2cc(NC(=O)C3CCCC3)ccc2OC[C@@H]2O[C@H](CC(=O)NCc3ccccc3F)CC[C@@H]21	none (no result: ADAM17 inh, ADAM10 inh, FGF22 binding-1, KLK7 zymogen act)
C[C@H]1CN([C@@H](C)CO)C(=O)c2cc(NS(=O)(=O)c3cn(C)cn3)ccc2O[C@H]1CN(C)Cc1ccccc1	FGF22 binding-1 24.5 (no result: ADAM17 inh, ADAM10 inh, KLK7 zymogen act) | FGF22 binding-2 inactive | SYPRO no-protein inactive
C[C@@H]1CN([C@@H](C)CO)S(=O)(=O)c2ccc(-c3ccncc3)cc2O[C@H]1CN(C)C(=O)c1cccc(F)c1	none (no result: ADAM17 inh, ADAM10 inh, KLK7 zymogen act)

Bioassay records from PubChem BioAssay.
